Experimental findings from PubChem BioAssay AID1578 (Sanford-Burnham Center for Chemical Genomics, 2009) are described below.

The term inhibition denotes the change of the read-out against control, counted positive when it falls.

The campaign covered roughly 290,000 compounds. About 3,000 (1%) were called active. No stated cut-off is given here; in the data, active means inhibition mostly above about 36% (no sharp cut-off); inactive means mostly below about 34%. Shown is part of a subset that was picked to be rich in actives.

The test is described as follows: NOD1 signaling inhibitors, primary screen, cell-based, luminescence, uHTS (AID 1578).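 Further: HEK-293T reporter cells stimulated with the NOD1 agonist gamma-tri-DAP.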 To be noted: NOD1-driven NF-kB luciferase reporter cells, at 4 µM, hits give high values.
Take `Cc1ccc(-n2c3c(c(=O)[nH]c2=O)C(NS(=O)(=O)c2ccc(Cl)cc2)(C(F)(F)F)C(=O)N3)cc1` (stereo not drawn): the inhibition is -31.8% (inactive). The figure for `COCc1cc(NCc2ccc(Cl)cc2)nc(C)n1` is 21% (inactive).

As to `CCNC(=S)N(Cc1cc2cc(C)c(C)cc2[nH]c1=O)C1CCCC1`, the inhibition is -35% (inactive). The figure for `CCC(=O)N1CCc2cc(S(=O)(=O)Nc3ccccc3C)ccc21` is 3.4% (inactive); for `O=C(N/N=C/c1cc([N+](=O)[O-])c(N2CCOCC2)cc1N1CCOCC1)c1cccnc1` it is -24.1% (inactive); for `C(=N\Nc1nc2ccccc2[nH]1)/c1ccc2ncccc2c1` it is 18.6% (inactive). Under `Cc1cccc(NC(=O)CSC2=NN3CCCC(=O)N=C3S2)c1C` stands 7.2% (inactive); under `COc1ccc(C(=O)N/N=C/c2ccc(OC)c(COc3ccc(F)cc3)c2)cc1`, 56.6% (active).

On to `O=C1C2C3C=CC(CO)(O3)C2C(=O)N1c1ccccc1-c1ccccc1` (stereo not drawn), for which the inhibition was 72.3% (active). The figure for `CN(C(=S)NC(=O)Cc1ccccc1)c1ccccc1` is -27.4% (inactive); for `CCCCCn1c(N)c(C#N)c2nc3ccccc3nc21` it is 8.5% (inactive); for `COc1ccc(-c2ccc(SC)nn2)cc1` it is -8.7% (inactive).

In the case of `CN(Cc1ccccc1F)c1nc(-c2cccnc2)nc2ccccc12`, the inhibition was 25.5% (inactive). The figure for `CN1CCN(c2ncnc3sc(-c4ccccc4)cc23)CC1` is 32% (inactive); for `Cc1nc(Cl)c(C(=O)NCc2ccccc2)c(C)c1[N+](=O)[O-]` it is -6.1% (inactive). The figure for `O=C(N/N=C/c1cn(-c2cccs2)nc1-c1ccccc1)c1ccccc1Br` is -30.5% (inactive); for `COc1ccccc1Nc1ncnc2sccc12` it is -5.2% (inactive); for `O=C(CCc1ccccc1)c1ccc2c(c1)OCCCO2` it is -67.4% (inactive). Take `CCc1ccc(-n2cccc2/C=C2/C(=N)N3C(=NC2=O)SN=C3S(C)(=O)=O)cc1`: the inhibition was 1.2% (inactive).

In the case of `COCCn1c(C)cc(C(=O)CSc2nc(C)c(C)c(C)n2)c1C`, the inhibition is -5.4% (inactive). The figure for `Oc1c(C(Nc2ccccn2)c2cccnc2)cc(Cl)c2cccnc12` (stereo not drawn) is 15.5% (inactive); for `C/C(=N\O)c1ncc(C(F)(F)F)cc1Cl` it is -23.5% (inactive). Consider `O=C(/C=C/c1ccc([N+](=O)[O-])o1)NNC(=O)c1ccc(F)cc1`, for which the inhibition is 66.9% (active).

Regarding `CCOC(=O)Cc1csc(NC(=O)CSc2nc(-c3ccccc3)c(C#N)c(=O)[nH]2)n1`, the inhibition is -50.8% (inactive). Under `CC(=O)N1CCN(CC(=O)Nc2ccc([N+](=O)[O-])cc2Br)CC1` stands -29.7% (inactive); under `CC1CCCC(C)N1C(=O)c1cc(-c2cccs2)on1` (stereo not drawn), -28.6% (inactive); under `CC(=O)Nc1ccc(N=Cc2c(O)c(C(=O)Nc3ccccc3)cc3ccccc23)cc1`, 39.6% (inactive).

In the case of `COc1ccc(C(=O)C2CCCN(Cc3cc(C)c(O)c(C)c3)C2)c(OC)c1` (stereo not drawn), the inhibition was 110% (active). The figure for `CC(C)C1Cc2c(sc3c2c(=O)n(Cc2ccccc2)c2nncn32)CO1` (stereo not drawn) is 12.9% (inactive).

Turning to `COc1ccc(-c2ccc(/C=C3\C(=O)N(c4ccccc4)N=C3c3ccccc3)o2)c([N+](=O)[O-])c1`, the inhibition was 10.5% (inactive).

Consider `CN1C2CCC1/C(=C\c1ccc(F)cc1)C(=O)/C2=C/c1ccc(F)cc1`, for which the inhibition is 77.7% (active). For the molecule `CCOC(=O)c1c(-c2ccc(C)o2)csc1NC(=S)NC(=O)c1cccs1`, the inhibition is 36.4% (inactive). With `Cc1sc2nc(CSCC(=O)N(CCC#N)c3ccccc3)[nH]c(=O)c2c1C`, the inhibition was -2.8% (inactive). Under `COc1ccc(-n2nc(C(=O)NCC(=O)N3CCCC(C)C3)c3ccccc3c2=O)cc1Cl` (stereo not drawn) stands -22.7% (inactive). Regarding `Cc1cccc(Nc2nc(N)nc(CN3CCN(C)CC3)n2)c1`, the inhibition is -6.7% (inactive). The figure for `C[C@@H]1C=C(C(=O)NCc2ccccc2)O[C@H](OCc2ccc(CO)cc2)C1` is -6.2% (inactive). Under `COC(=O)c1ccccc1NC(=O)CSc1n[nH]c(-c2ccco2)n1` stands -8.4% (inactive); under `O=C1CCC(c2ccccc2)N1C(=O)c1cccnc1` (stereo not drawn), -12.6% (inactive).

For `CCOC(=O)N1CCC(Nc2c(Nc3cccc(CC)c3)c(=O)c2=O)CC1`, the inhibition is 18.1% (inactive).

On to `COc1ccc(Cc2nnc(NC(=O)C(C)(C)C)s2)cc1`, for which the inhibition is -7.8% (inactive). Under `COc1ccc(-c2nc(N3CCC(C)CC3)[nH]c(=O)c2C#N)cc1` stands 73.1% (active); under `C=C1CCC[C@]2(C)C[C@H]3OC(=O)C(CN[C@@H](C)c4ccccc4)[C@H]3CC12` (stereo partly drawn), -16.5% (inactive); under `CC(=O)c1ccc(OCC(=O)NC(=O)NC2CCCCC2)cc1`, 6.2% (inactive). For `N=c1c2c(n(Cc3ccc(F)cc3)c3c1CCC3)CCCC2`, the inhibition was 22.1% (inactive). With `COCCn1c(SCC(=O)NCC2CCCO2)nc2c(c1=O)SCC2` (stereo not drawn), the inhibition was -12.5% (inactive).

`O=C(NCCc1csc(-c2ccccc2)n1)c1c(F)cccc1Cl`: the inhibition was -7.4% (inactive).

With `O=C(Nc1ccccc1-c1nnc(SCc2ccc(Cl)cc2)o1)c1ccccc1`, the inhibition was 5.6% (inactive). Consider `Oc1cccc(Nc2ncnc3ccccc23)c1`, for which the inhibition was 56% (active).

Take `COc1ccc(/C=C/C(=O)c2ccc(C(=O)/C=C/c3ccc(OC)c(OC)c3)cc2)cc1OC`: the inhibition is -4.9% (inactive).

`CNC(=O)C1CCN(S(=O)(=O)c2c(C)noc2/C=C/N(C)C)CC1`: the inhibition is -22.5% (inactive). In the case of `CC1(C)CC(N2CCN(c3ccccc3)CC2)=CC(=[N+]2CCCC2)C1`, the inhibition was 55% (inactive). Under `Cc1cc(C)nc(NC(=O)Cc2ccc([N+](=O)[O-])cc2)c1` stands -15.5% (inactive); under `O=C(NC(=S)NCc1ccccc1)C1CCCCC1`, 11.8% (inactive); under `CCCC(C)NC(=O)c1cc(Cl)ccc1OC` (stereo not drawn), -0.3% (inactive). Under `Cc1ccc(N2CN=c3s/c(=C\c4cccnc4)c(=O)n3C2)cc1` stands 84.1% (active). The figure for `O=C(Nc1sc2c(c1C(=O)O)CCCC2)c1cccs1` is 43.6% (inactive).

Turning to `O=C(Nc1nc2c(F)cc(F)cc2s1)c1ccccn1`, the inhibition was 70.9% (active).

As for `OC(CNc1ncnc2sccc12)c1ccccc1` (stereo not drawn), the inhibition is -2.4% (inactive). The figure for `COc1ccc(N(C(=O)Cn2nnc(-c3ccc(F)cc3)n2)C(C)C(=O)NC2CCCC2)cc1OC` (stereo not drawn) is 10.1% (inactive); for `Fc1ccc(NC(=S)Nc2ccc(F)c(Cl)c2)cc1Cl` it is 74.1% (active). The figure for `S=C(NCc1ccccc1)Nc1cccc2cnccc12` is 41.4% (inactive); for `Cn1c(=S)[nH]c2[nH]c(=O)cnc2c1=O` it is -2.8% (inactive); for `COc1ccc(/C=C/c2ccc3cccc(O)c3n2)cc1Br` it is 6.9% (inactive). The figure for `O=C(c1ccccc1)N1CCN(Cc2ccc3c(c2)OCO3)CC1` is -5.8% (inactive); for `COc1cc(O)cc2cc3c(c(O)c12)C(=O)CC(C)(O)O3` (stereo not drawn) it is 51.8% (active).

Take `Nc1cccc(N2C(=O)c3cccc4c(N)ccc(c34)C2=O)c1`: the inhibition was 5.7% (inactive).

`COc1ccc(C(=O)N2CCC(C(=O)Nc3ccc4c(c3)OCCO4)CC2)cc1`: the inhibition was -5.6% (inactive). The figure for `O=C(Cc1cccs1)NCCSc1c(-c2ccc(Cl)cc2)[nH]c2ccccc12` is 30.7% (inactive); for `Cc1cc(OCC(=O)NCCc2cccc(F)c2)c2c(C)cc(=O)oc2c1` it is 21.7% (inactive); for `CCOCCCNC(=O)NC(=O)CN1CCN(S(=O)(=O)c2ccc3c(c2)OCCO3)CC1` it is -47% (inactive). Take `CC(C)Cn1c(=O)c(C(=O)Nc2cnccn2)c(O)c2ccccc21`: the inhibition was 0.1% (inactive). The figure for `COc1ccc(S(=O)(=O)N(C)C)cc1NC(=O)COC(=O)CC1CCCC1` is 41.4% (active); for `O=C(NNC(=S)Nc1ccc(Cl)cc1)c1ccccc1OC(F)F` it is -11.7% (inactive). In the case of `COc1cccc(C(=O)N2CCC(n3nccc3NC(=O)CCOc3ccccc3)CC2)c1`, the inhibition is -25.4% (inactive).

For the molecule `C=CCn1c(C)cc(C2=NNC(=Nc3ccc(C)cc3)SC2)c1C`, the inhibition was -66.7% (inactive). With `O=C(Nc1ccncc1)Nc1cccc(C(F)(F)F)c1`, the inhibition was 3.5% (inactive). The figure for `CCCCNC(=O)C1CCN(C(=O)C2CCN(S(=O)(=O)c3ccc(C)cc3)CC2)CC1` is -21.1% (inactive); for `CCOC(=O)c1cnc2nc(NCc3ccc(OC)c(OC)c3)[nH]n2c1=O` it is -26.1% (inactive). For `CCOC(=O)[C@@H]1[C@H]2COc3cc(OC)ccc3[C@@H]2N2C(=O)N(c3ccc(Br)cc3)C(=O)[C@@]12C`, the inhibition is -23.3% (inactive). Consider `Cc1ccc(NC(=O)C(=Cc2ccc(C(=O)O)cc2)C(=O)Nc2ccc(C)cc2C)c(C)c1`, for which the inhibition is 9.9% (inactive). The figure for `CC(=O)Nc1ccc(N=Cc2c(O)ccc3ccccc23)cc1` is -20% (inactive); for `COc1ccc(NC(=O)c2ccc(C(=O)c3ccccc3)o2)cc1` it is -21.8% (inactive).

Take `Cc1ccc(C(=O)Nc2cnc3ccccc3c2)cc1`: the inhibition is 81.8% (active). Under `Cc1cc(=O)oc(C)c1C(=O)OCC(=O)c1ccc(Cl)c(Cl)c1` stands -32.3% (inactive); under `Cc1ccc(NC(=O)Cn2nnc3ccccc32)c(C)c1`, -16.7% (inactive). As to `COC(=O)c1cc(CNC(=O)c2ccc(N3CCCC3)c([N+](=O)[O-])c2)ccc1OC`, the inhibition was -43.2% (inactive). Under `CC(C)(C)N1C(=O)[C@H]2[C@@H](c3ccc(Br)cc3)N3C(=O)N(c4cccc(Br)c4)C(=O)[C@@]3(Cc3ccccc3)[C@H]2C1=O` stands -11.7% (inactive); under `c1ccc(-c2nc(-c3ccccn3)no2)cc1`, 54.3% (active).

As to `Nc1cc(=O)[nH]n1C1CCN(c2ccccc2)CC1`, the inhibition was -4% (inactive). Turning to `Nc1ncnc(NC2CCS(=O)(=O)C2)c1[N+](=O)[O-]` (stereo not drawn), the inhibition is 11.8% (inactive). The figure for `O=C(CSc1nnnn1-c1ccccc1)CC(=O)Nc1ccc(Cl)cc1` is 73.1% (active); for `Cn1c(SCC(=O)NC(=O)CN2CCCC2=O)nnc1-c1ccc(F)cc1` it is -11.6% (inactive); for `O=C(Oc1ccc2c(-c3ccccc3)cc(=O)oc2c1)C1CCCCC1` it is 13.8% (inactive).
